This is a sample that favours compounds with a hit; in the whole collection about 7.2% have one here.
Luciferase inh: blocks purified firefly luciferase enzyme activity. P08659. 2.5% of 76,000 active. Potency, µM (series often up to 115 µM), most hits filed as inhibitors. AID 1347043. purified P. pyralis luciferase, luminescence, biochemical; further: on the % scale 0 is the no-effect control and ±100 the full control effect; nearly all actives have a fitted effect of over 65% in size
Target sequence (P08659 whole entry, looked up): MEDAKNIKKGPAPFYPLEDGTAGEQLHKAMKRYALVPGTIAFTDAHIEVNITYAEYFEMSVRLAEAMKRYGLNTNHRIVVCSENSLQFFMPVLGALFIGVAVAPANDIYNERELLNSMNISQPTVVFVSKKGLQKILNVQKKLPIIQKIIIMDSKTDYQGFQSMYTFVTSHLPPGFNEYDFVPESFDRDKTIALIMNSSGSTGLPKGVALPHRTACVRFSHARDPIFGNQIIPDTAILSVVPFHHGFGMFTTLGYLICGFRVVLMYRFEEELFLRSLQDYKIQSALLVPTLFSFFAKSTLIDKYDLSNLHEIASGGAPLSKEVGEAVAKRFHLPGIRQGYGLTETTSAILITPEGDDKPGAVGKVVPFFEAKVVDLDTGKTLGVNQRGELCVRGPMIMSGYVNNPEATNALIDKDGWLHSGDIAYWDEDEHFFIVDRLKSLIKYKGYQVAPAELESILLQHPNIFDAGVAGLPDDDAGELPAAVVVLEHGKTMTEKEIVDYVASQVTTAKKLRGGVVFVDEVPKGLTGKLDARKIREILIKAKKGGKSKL
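FLuc 10nM, D-luciferin 10uM, ATP 10uM, Mg acetate 10mM, Tris acetate pH 7.5, Tween/BSA; cpd qHTS; enzyme added last; CCD luminescence.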
hNpr1 antagonist: antagonists of human natriuretic peptide receptor Npr1; HEK293 hNpr1 GloSensor cGMP, ANP-stimulated luminescence; Potency, µM (highest dose often 46.3 µM), without a hit: at the highest dose activity change, negative = inhibition, most hits filed as inhibitors; 1.6% of 76,000 active; calls by dose curve; further: on the % scale 0 is the no-effect control and ±100 the full control effect; nearly all actives have a fitted effect of over 60% in size
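Compound pre-incubated 30 min at room temperature on GloSensor-loaded HEK293 cells stably carrying hNpr1 and the pGS-40F cGMP biosensor. Stimulation uses hNppA at 0.1 nM final; luminescence is taken at baseline and 20 min post-agonist.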
HEK293 tox: cytotoxic compounds in HEK 293 cells; HEK 293 viability, ATP luminescence (CellTiter-Glo), 48-72 h; Potency, µM (doses to about 115 µM), without a hit: at the highest dose activity change, negative = cytotoxicity, hits mostly inhibitors; 6.6% of 94,000 active; further: on the % scale 0 is the no-effect control and ±100 the full control effect; nearly all actives have a fitted effect of over 60% in size
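HEK 293 cells at 250 cells/well were exposed to compounds by pintool transfer for 48 or 72 hr at 37 degree Celsius, 5% CO2. Viability was read as ATP-coupled luminescence with CellTiter-Glo after 10 min at room temperature.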
SNCA viab count: cell viability loss counter-screen; Potency, µM (series often up to 57.1 µM), inactives show top-dose activity change, negative = cytotoxicity, hits mostly cytotoxic; 0.12% of 150,000 active; HEK-293-SNCA-luc viability, GF-AFC fluorescence, 24 h;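 further: 0% = DMSO-treated cells and -100% = medium-only wells without cells; nearly all actives have a fitted effect of over 30% in size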
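HEK-293-SNCA-luc cells (1500/well) plated 24 h, then exposed 24 h to a dilution series; GF-AFC added 30 min at 37C, fluorescence 405/540 nm; normalised to medium-only and DMSO wells, Hill fit.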
3T3 cytotox: kills NIH 3T3 cells | NIH 3T3 viability, CellTiter-Glo ATP luminescence, 48-72 h | Potency, µM (top dose mostly 96.7 µM), without a hit: at the top dose activity change, negative = cytotoxicity, actives largely listed as inhibitors | 4.3% of 94,000 active | AID 1345082; further: on the % scale 0 is the no-effect control and ±100 the full control effect; nearly all actives have a fitted effect of over 55% in size
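Cytotoxicity was measured by CellTiter-Glo ATP luminescence after 48 or 72 h compound exposure at 37 °C. Mouse NIH 3T3 fibroblasts were seeded at 400 cells/well and dosed by 23 nL pin transfer.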
SNCA expr inh: SNCA gene expression inhibition; Potency, µM (top dose mostly 57.2 µM), for the others: at the top dose activity change, negative = inhibition, most hits filed as inhibitors; HEK-293 SNCA-luciferase knock-in, luminescence, 24 h; 0.17% of 140,000 active;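 further: plate controls were DMSO cells for no effect and cell-free wells for full effect; nearly all actives have a fitted effect of over 45% in size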
NPR1 antag cnf: confirmation of human Npr1 natriuretic peptide receptor antagonists; shares compounds with hNpr1 antagonist; HEK293 hNpr1 cGMP GloSensor luminescence, ANP-stimulated; Potency, µM (highest dose often 57.6 µM), without a hit: at the top dose activity change, negative = inhibition, hits mostly inhibitors; 76% of 1,400 active; AID 1347044; calls by dose curve; further: nearly all actives have a fitted effect of over 70% in size
NPR2 antag: antagonizes human Npr2, subtype selectivity check | shares compounds with hNpr1 antagonist | Potency, µM (series often up to 57.6 µM), inactives show at the top dose activity change, negative = inhibition, actives largely listed as inhibitors | AID 1347046 | 67% of 1,400 active | HEK293 hNpr2 GloSensor cGMP luminescence, CNP-stimulated; calls by dose curve; further: nearly all actives have a fitted effect of over 70% in size
FLuc counter: inhibits firefly luciferase, false Npr1 antagonist flag. shares compounds with hNpr1 antagonist. purified FLuc enzyme, luminescence, Km substrate. Potency, µM (doses to about 57.6 µM), without a hit: at the top dose activity change, negative = inhibition, hits mostly inhibitors. 0.7% of 1,400 active; further: 0% is about no effect
GloSensor ctrl: counter-screen for Npr1 antagonists: GloSensor control cell line; 69% of 1,400 active; HEK293 GloSensor cGMP, SNP-stimulated, luminescence; Potency, µM (titrated, usually from 57.6 µM), without a hit: at the highest dose activity change, negative = inhibition, actives largely listed as inhibitors; shares compounds with hNpr1 antagonist; calls by dose curve; further: on the % scale 0 is the no-effect control and ±100 the full control effect; nearly all actives have a fitted effect of over 70% in size
The depositor's hits bear a star; i = inactive; ? = inconclusive; / = not tested or not shown; [ ] = another dose, or the depositor's remark. Unless noted, the call rests on the fitted dose curve; in most records, active means well fitted curve in the direction sought with a large enough effect; inconclusive means small, poorly fitted or top-dose-only effect, or another doubt; inactive means no such curve, though single readings can be large; an effect the other way counts as inactive or inconclusive. Potency means the concentration at half of the fitted maximal effect.

SMILES | Luciferase inh | hNpr1 antagonist | HEK293 tox | SNCA viab count | 3T3 cytotox | SNCA expr inh | NPR1 antag cnf | NPR2 antag | FLuc counter | GloSensor ctrl
CCOc1ccc(NC(=O)Cn2c(N3CCC(C)CC3)nc(C)cc2=O)cc1 | i | ? | ? | -13% | ? | -27% | / | / | / | /
Cc1ccc(Nc2ccnc(N3CCCC3C(=O)N3CCC(C#N)CC3)n2)cc1 (configuration not stated) | / | / | ? | -12%[12.5 µM] | -12% | 17% | / | / | / | /
CN(Cc1ccncc1)Cc1ccc(-c2ccccc2)cc1 | i | ? | 71µM* | -8%[87.6 µM] | ? | -15%[87.6 µM] | 22µM* | 28µM* | -3%[86.2 µM] | 18µM*
COCc1nc(-c2ccc(OC3CCN(C(=O)CCc4ccc(OC)cc4)C3)cc2)no1 (configuration not stated) | i | 14µM* | ? | -1% | ? | -27% | 27µM* | 27µM* | -4% | ?
CN1C[C@@H](NC(=O)Nc2cccc(C#N)c2)C[C@H]1c1nc(-c2ccc(Cl)cc2)no1 | i | 25µM* | ? | ? | 40µM* | ? | 16µM* | 25µM* | 3%[86.2 µM] | 18µM*
CC(=O)c1c(C)nn(CC(=O)N2CCn3nc(Cc4ccccc4)cc3C2)c1C | i | 11µM* | ? | -9% | -34% | ? | 22µM* | 19µM* | -1% | 14µM*
N#Cc1ccc(CN2CCc3nc(C(=O)Nc4cccc(C(F)(F)F)c4)oc3CC2)cc1 | i | 14µM* | ? | -17% | ? | -26% | 17µM* | 19µM* | -8% | 11µM*
CCCc1nnc([C@H]2CCN(C(=O)COC)C2)o1 | i | 3%[70.6 µM] | i | -12%[87.6 µM] | i | 8%[87.6 µM] | / | / | / | /
COc1ccc(-c2nnc3ccc(Nc4cccc(OC)c4)nn23)nc1 | i | -11%[70.6 µM] | ? | -14%[87.6 µM] | ? | -8%[87.6 µM] | / | / | / | /
O=C(c1ccc(F)cc1)N1CCC(Cc2nc(-c3ccc(F)cc3)no2)CC1 | i | 1.4µM* | ? | -13% | ? | 1% | 1.7µM* | 2.7µM* | -1% | 1.9µM*
COc1cccc(CCC(=O)Nc2ccc3ncnc(N4CCCC4)c3c2)c1 | i | 3% | ? | -9% | ? | 10% | / | / | / | /
Cc1cc(C)cc(-c2cccc(CN)c2)c1 | / | / | 56µM* | -13%[87.6 µM] | 40µM* | -2%[87.6 µM] | 35µM* | 31µM* | 5%[86.2 µM] | ?
CCc1ncc2c(=O)n(Cc3ccc(OC)cc3)ccn12 | i | 10µM* | ? | -5% | -26% | 1% | 12µM* | 12µM* | -3% | 8.6µM*
CSc1nccc(N2CCC3(CC2)CC(=O)N(CC(C)C)C3)n1 | i | 7.1µM* | ? | -12% | ? | 3% | 6.9µM* | 11µM* | -1% | 5.4µM*
Cc1ccc(-c2noc([C@@H]3C[C@H](NC(=O)CC(C)(C)C)CN3C)n2)cc1 | i | 35µM* | 89µM* | -14%[87.6 µM] | ? | -20%[87.6 µM] | ? | ? | -25%[86.2 µM] | ?
Cc1ccc(S(=O)(=O)N2CCc3c(C(=O)NCc4ccccn4)cccc32)cc1 | i | 11µM* | ? | 5% | ? | 9% | 24µM* | 24µM* | -7% | 31µM*
O=C(C1CC=CC1)N1CCN(C(=O)N2CC3CC(C2)[C@H]2CCCC(=O)N2C3)CC1 (some centres not stated) | i | 0% | 1% | 2% | -14% | 0% | / | / | / | /
CN(C)C[C@@H]1CN(S(C)(=O)=O)C[C@H]1NC(=O)c1cccs1 | i | 2% | 0% | 4% | 1% | 0% | / | / | / | /
COc1ccc(-c2nc(-c3c(C)noc3C)cc3cc(CO)oc23)cn1 | i | 2%[70.6 µM] | ? | 6%[87.6 µM] | ? | 74%[87.6 µM] | / | / | / | /
CCC1Oc2ccc(NC(=O)C3CCCC3)cc2CN(Cc2ccc(F)cc2Cl)C1=O (configuration not stated) | i | -20% | ? | 5% | ? | -14% | / | / | / | /
O=C(c1ccccc1Br)N1CCN(c2cc(-c3ccc(Cl)cc3)[nH]n2)CC1 | i | 2.5µM* | ? | -30% | 25µM* | ? | 19µM* | 19µM* | 0% | 12µM*
COc1ccc(C(=O)N2CCCN(c3cc(-c4ccc(F)cc4)[nH]n3)CC2)cc1 | i | ? | ? | -3% | ? | 1% | / | / | / | /
CCN(C(=O)CCC(=O)N1CCC(C)(c2noc(-c3ccccn3)n2)CC1)c1ccccc1 | i | -1% | ? | -12% | 5% | -3% | / | / | / | /
O=C(NO)c1ccc(CC(=O)N(CCO)c2ccccc2)cc1 | / | / | / | -8% | / | / | / | / | / | /
Cc1cccc(CN2CCNc3cc(Nc4cccnc4)ncc3C2)c1 | i | 0%[70.6 µM] | ? | -21%[87.6 µM] | ? | 21%[87.6 µM] | / | / | / | /
O=C(CC1=C2CCCCC2NC1=O)NCC1CCN(Cc2cccc(F)c2)CC1 (configuration not stated) | i | -3% | -10% | 1% | -7% | 7% | / | / | / | /
Cc1ccc(C(=O)N2C[C@H](c3nc(-c4ccncc4)no3)[C@@H](C)C2)c(C)c1 | i | ? | ? | -9% | -26% | -26% | / | / | / | /
O=C(NCC1CCN(Cc2ccccn2)C1)Nc1ccccc1Cl (configuration not stated) | i | 6% | ? | 2% | ? | 23% | / | / | / | /
COc1ccccc1CCC(=O)N1CCC2(CC1)N=C(c1cccc(Br)c1)NO2 | i | -26% | ? | -21% | ? | ? | ? | ? | 3% | -30%

Screening data as filed in PubChem BioAssay.
